The panel holds about 79,000 compounds, 15% with a hit somewhere; the sample as a whole holds those more often. Activity calls are given as the source filed them. Rule as the data show it: active = growth inhibition above about 70%; inactive = the rest.
Assays:
[1] = NCI Yeast Anticancer Drug Screen. Data for the rad52 strain (AID 147);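 also: 0% = growth of vehicle-treated control cultures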; details: S. cerevisiae rad52 mutant growth inhibition, active compounds read high
In short: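 Compounds are applied to a genetically defined yeast strain lacking normal DNA damage repair, and inhibition of growth is expressed relative to cultures given vehicle only.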

[2] = NCI Yeast Anticancer Drug Screen. Data for the wt1 strain (AID 149);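 also: 0% = growth of vehicle-treated wt1 cultures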; details: S. cerevisiae wt1 strain (SPY 50644) growth inhibition, active compounds read high
In short: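 Measured: growth of wt1 yeast under compound versus vehicle treatment, reported as inhibition.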

[3] = NCI Yeast Anticancer Drug Screen. Data for the rad50EPP+ strain (AID 151);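 also: 0% = growth of vehicle-treated control cultures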; details: S. cerevisiae rad50 mutant strain, active compounds read high
In short: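 Compounds were applied to the rad50EPP+ yeast strain, which bears a defined DNA repair alteration, and growth inhibition was determined relative to vehicle-treated cultures.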

[4] = NCI Yeast Anticancer Drug Screen. Data for the mgt1 strain (AID 153); details: S. cerevisiae mgt1 mutant growth inhibition, active compounds read high
In short: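 Strain: mgt1 yeast, one of a set carrying defined DNA damage repair or cell cycle control alterations. Compound-treated growth compared with vehicle.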

[5] = NCI Yeast Anticancer Drug Screen. Data for the rad50 strain (AID 155);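 also: 0% = growth of vehicle-only cultures of the same strain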; details: S. cerevisiae rad50 strain growth inhibition, active compounds read high
In short: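 Growth of the mutant yeast was measured after compound exposure and referenced to vehicle-treated cultures.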

[6] = NCI Yeast Anticancer Drug Screen. Data for the mec2-1 strain (AID 157); details: S. cerevisiae mec2-1 strain, active compounds read high
In short: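 Strain: mec2-1 (DNA repair/cell cycle alteration). Compound exposure, then growth measured; inhibition expressed relative to vehicle.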

[7] = NCI Yeast Anticancer Drug Screen. Data for the rad14 strain (AID 159);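 also: 0% = growth of vehicle-treated control cultures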; details: S. cerevisiae rad14 strain growth inhibition, active compounds read high
In short: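 Here, inhibition of yeast growth was measured after compound exposure, using a strain with a genetic defect in DNA damage repair and vehicle-treated cultures as the reference.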

[8] = NCI Yeast Anticancer Drug Screen. Data for the CLN2oe strain (AID 163);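 also: 0% = growth of vehicle-only control cultures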; details: S. cerevisiae CLN2oe strain, active compounds read high
In short: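 Growth of a genetically modified yeast strain is measured after compound exposure and compared with cultures given vehicle alone.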

[9] = NCI Yeast Anticancer Drug Screen. Data for the cln2 rad14 strain (AID 165);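 also: 0% = growth equal to vehicle treated cultures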; details: S. cerevisiae cln2 rad14 strain, active compounds read high
In short: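 Compounds are applied to the cln2 rad14 yeast strain, and growth is then compared with that of vehicle-treated cultures to give inhibition.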

[10] = NCI Yeast Anticancer Drug Screen. Data for the bub3 strain (AID 167); details: S. cerevisiae bub3 mutant strain, active compounds read high
In short: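 Whole-cell yeast assay. The mutant strain was incubated with compounds, and growth inhibition was determined by comparison with vehicle-treated cells.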

[11] = NCI Yeast Anticancer Drug Screen. Data for the wt2 strain (AID 169);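 also: 0% = growth of vehicle-treated yeast cultures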; details: S. cerevisiae wt2 strain growth inhibition, active compounds read high
In short: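 This strain belongs to a panel of yeast strains with defined genetic alterations in DNA damage repair or cell cycle control. Compounds are applied, and growth inhibition is measured against vehicle-treated cultures.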

[12] = NCI Yeast Anticancer Drug Screen. Data for the mlh1 strain (AID 171);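 also: 0% = growth of vehicle-treated control cultures of the same strain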; details: S. cerevisiae mlh1 strain growth inhibition, active compounds read high
In short: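 Growth of the mutant yeast strain after compound exposure, expressed as inhibition relative to vehicle-only controls.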

[13] = NCI Yeast Anticancer Drug Screen. Data for the sgs1 strain (AID 173);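 also: 0% = growth of vehicle-only control cultures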; details: S. cerevisiae sgs1 mutant, active compounds read high
In short: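 Growth of a yeast strain bearing a defined genetic alteration is measured after compound treatment. Inhibition is expressed relative to vehicle-only controls.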

[14] = NCI Yeast Anticancer Drug Screen. Data for the mlh1 rad18 strain (AID 175); details: S. cerevisiae mlh1 rad18 strain growth inhibition, active compounds read high
In short: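 Read-out is yeast growth inhibition, calculated against vehicle-only controls. The compound was applied to a strain engineered with DNA damage repair alterations.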

[15] = NCI Yeast Anticancer Drug Screen. Data for the rad18 strain (AID 177); details: S. cerevisiae rad18 mutant growth inhibition, active compounds read high
In short: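 Growth of the mutant yeast strain after compound exposure, normalised to vehicle-only cultures.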

[16] = at 5.0 µM (retest, dose inferred, filed as 0.5)
[17] = at 50.0 µM (retest, dose inferred, filed as 5.0)

Measured: growth inhibition

CCN(CC)C(=S)N/N=C(/C)c1cccc(/C(C)=N\NC(=S)N(CC)CC)n1
active: [1]; at 100.0 µM 90% | [2]; at 100.0 µM 87% | [3]; at 100.0 µM 79% | [4]; at 100.0 µM 91% | [5]; [17] 96% | [5]; at 100.0 µM 86% | [6]; [17] 95% | [6]; at 100.0 µM 86% | [7]; at 100.0 µM 92% | [8]; at 100.0 µM 91% | [9]; [17] 91% | [10]; [17] 90% | [10]; at 100.0 µM 84% | [11]; at 100.0 µM 89% | [12]; at 100.0 µM 85% | [13]; at 100.0 µM 88% | [14]; [17] 92% | [14]; at 50.0 µM 70.7% | [15]; at 100.0 µM 91%
inactive: [1]; at 1.2 µM -24% | [1]; at 3.7 µM -15% | [1]; at 11.0 µM 7% | [1]; at 33.0 µM 43% | [2]; at 1.2 µM -4% | [2]; at 3.7 µM -12% | [2]; at 11.0 µM 11% | [2]; at 33.0 µM 60% | [3]; at 1.2 µM 16% | [3]; at 3.7 µM 6% | [3]; at 11.0 µM 31% | [3]; at 33.0 µM 48% | [4]; at 1.2 µM 0% | [4]; at 3.7 µM -14% | [4]; at 11.0 µM 0% | [4]; at 33.0 µM 61% | [5]; at 1.2 µM -17% | [5]; at 3.7 µM -25% | [5]; [16] -14% | [5]; at 11.0 µM -12% | [5]; at 33.0 µM 50% | [5]; at 50.0 µM 55.5% | [6]; at 1.2 µM -43% | [6]; at 3.7 µM -3% | [6]; [16] 12% | [6]; at 11.0 µM -8% | [6]; at 33.0 µM 52% | [6]; at 50.0 µM 69.1% | [7]; at 1.2 µM -6% | [7]; at 3.7 µM 10% | [7]; at 11.0 µM 2% | [7]; at 33.0 µM 46% | [8]; at 1.2 µM 17% | [8]; at 3.7 µM 16% | [8]; at 11.0 µM 31% | [8]; at 33.0 µM 48% | [9]; [16] 21% | [9]; at 50.0 µM 34.5% | [10]; at 1.2 µM 7% | [10]; at 3.7 µM 13% | [10]; [16] 39% | [10]; at 11.0 µM 16% | [10]; at 33.0 µM 56% | [10]; at 50.0 µM 65.2% | [11]; at 1.2 µM 12% | [11]; at 3.7 µM 4% | [11]; at 11.0 µM 10% | [11]; at 33.0 µM 64% | [12]; at 1.2 µM -12% | [12]; at 3.7 µM -7% | [12]; at 11.0 µM 9% | [12]; at 33.0 µM 52% | [13]; at 1.2 µM -14% | [13]; at 3.7 µM -3% | [13]; at 11.0 µM 7% | [13]; at 33.0 µM 39% | [14]; [16] 39% | [15]; at 1.2 µM -1% | [15]; at 3.7 µM 9% | [15]; at 11.0 µM 23% | [15]; at 33.0 µM 59%

Source: PubChem BioAssay (NCI)
